Bioassay records (PubChem BioAssay)
NPC1 promoter act: NPC1 promoter activation | Huh7 NPC1 promoter luciferase reporter, 24 h | Potency, µM (titrated, usually from 9.22 µM), without a hit: top-dose activation, usual class: activators | hit rate 2.4% among 320,000 | AID 485313; also: % of control where 0% means no effect; nearly all actives have a fitted effect of over 60% in size
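Luciferase expression driven by the NPC1 promoter was measured in stably transfected Huh7 cells after a 24 h compound incubation, using a luciferase reagent and a luminescence read.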
KinaseGlo FLuc: counter-screen: inhibitors of Kinase-Glo firefly luciferase. Q27757. Kinase-Glo luciferase, ATP luminescence, 8 min. Potency, µM (top dose mostly 38.3 µM), without a hit: top-dose activity change, negative = inhibition, usual class: inhibitors. hit rate 0.28% among 200,000; also: % is scaled to controls: 0 for no effect and ±100 for the full control effect; nearly all actives have a fitted effect of over 60% in size
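Recombinant Kinase-Glo luciferase, 10 uM ATP (linear range), luciferin; imidazole pH 7.2 / KCl / MgCl2 / Tween / BSA buffer; 8 min RT; luminescence.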
FLuc counter: counter-screen for miR-21 project: firefly luciferase inhibitors or activators; P08659; purified FLuc, Km substrates, luminescence inhibition; Potency, µM (doses to about 57.5 µM), without a hit: at the highest dose activity change, negative = inhibition, hits mostly inhibitors; hit rate 6.9% among 360,000;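 also: plate controls were vehicle for no effect and reference inhibitor for full effect; nearly all actives have a fitted effect of over 55% in size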
Target sequence (P08659 whole entry, looked up): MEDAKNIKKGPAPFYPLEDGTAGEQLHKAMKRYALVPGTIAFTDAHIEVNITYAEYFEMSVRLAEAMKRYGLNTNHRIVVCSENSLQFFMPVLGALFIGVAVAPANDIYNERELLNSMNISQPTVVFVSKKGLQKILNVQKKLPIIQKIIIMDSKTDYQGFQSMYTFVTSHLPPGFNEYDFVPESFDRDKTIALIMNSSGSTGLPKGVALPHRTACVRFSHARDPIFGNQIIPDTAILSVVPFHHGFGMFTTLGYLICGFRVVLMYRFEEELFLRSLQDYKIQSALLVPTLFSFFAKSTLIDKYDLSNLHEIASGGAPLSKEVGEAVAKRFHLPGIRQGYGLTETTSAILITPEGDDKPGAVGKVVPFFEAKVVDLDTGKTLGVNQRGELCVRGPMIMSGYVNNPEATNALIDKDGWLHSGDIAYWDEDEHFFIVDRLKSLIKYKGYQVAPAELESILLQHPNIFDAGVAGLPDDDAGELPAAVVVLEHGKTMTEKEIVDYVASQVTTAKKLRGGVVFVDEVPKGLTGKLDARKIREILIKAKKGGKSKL
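Biochemical qHTS of compounds, final roughly 60 µM downward over six points, against 10 nM purified firefly luciferase using Km concentrations of substrates (10 uM D-luciferin, 10 uM ATP) in Tris acetate pH 7.5 buffer; luminescence output.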
SMN2 splice up: increases expression of the SMN2 splice variant; Potency, µM (doses to about 46.1 µM), inactives show at the highest dose activity change, positive = activation, hits mostly activators; HEK293 SMN2-luciferase splicing reporter, luminescence, 30-36 h; hit rate 2.8% among 210,000; also: % of control where 0% means no effect; nearly all actives have a fitted effect of over 55% in size
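HEK293 cells carry an SMN2 minigene-luciferase reporter in which exon 7 inclusion puts luciferase in frame. Cells were seeded at 2000 cells/well, attached for 10-12 hours, then exposed to compounds for 30-36 hours at 37C before ONE-Glo luminescence.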
ELG1 genotoxic: induces genotoxicity in HEK293T cells with luciferase-tagged ELG1; HEK293T ELG1-luciferase reporter, luminescence, 16 h; Potency, µM (titrated, usually from 46 µM), for inactives: at the highest dose activity change, positive = activation, usual class: activators; hit rate 1.3% among 330,000; AID 504466; also: % of control where 0% means no effect; nearly all actives have a fitted effect of over 60% in size
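Step 1: seed 2,000 HEK293T ELG1-luciferase cells per well. Step 2: add compound or DMSO, incubate 16 hr at 37 °C. Step 3: ONE-Glo, 30 min at room temperature, read luminescence.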
Rab9 prom act: activators of Rab9 promoter | Huh7 Rab9 promoter-luciferase reporter, luminescence, 24 h | Potency, µM (doses to about 9.22 µM), for the others: at the top dose activation, negative = inhibition, most hits filed as activators | hit rate 2.8% among 320,000 | AID 485297; also: % of control where 0% means no effect; nearly all actives have a fitted effect of over 60% in size
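Huh7 cells stably carrying Rab9 promoter–luciferase reporter, plated 1500 cells/well, compound added after 2 h and incubated 24 h at 37 °C; luciferase luminescence then read after 10 min with detection reagent.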
The depositor's hits bear a star; ? = inconclusive; . = no result given; [ ] = remark or other dose. Hits are enriched below; roughly 7.4% of the tested compounds scored in any of these assays. Calls follow the shape of the dose curve; as a rule, active = well fitted curve in the direction sought with a large enough effect; inconclusive = small, poorly fitted or top-dose-only effect, or another doubt; inactive = no such curve, though single readings can be large; an effect the other way counts as inactive or inconclusive. Potency is read from the fitted curve at half-maximal effect.

SMILES	NPC1 promoter act	KinaseGlo FLuc	FLuc counter	SMN2 splice up	ELG1 genotoxic	Rab9 prom act
CCc1ccccc1NC(=O)CN1C(=O)CCSc2ccc(S(=O)(=O)N3CCCC3)cc21	.	.	-5%	.	.	.
CCOC(=O)c1cc2c(s1)-c1ccccc1CC2	18%	-1%	11µM*	20%	15%	17%
Cc1ccccc1OCc1ccc(-c2nc(C#N)c(N3CCC(C(N)=O)CC3)o2)o1	.	.	-20%	.	.	.
Cc1cc(C(=O)COC(=O)Cn2c(C(F)(F)F)nc3ccccc32)c(C)n1Cc1ccco1	0%	-2%	21µM*	0%	5%	7%
Cc1ccc(-n2c(C)cc(C(=O)OCC(=O)N3CCOCC3)c2C)cc1	.	.	.	.	3%	.
O=[N+]([O-])c1ccc2ncnc(Nc3ccc4c(c3)OCCO4)c2c1	14%	-1%	0%	-1%	-9%	0%
O=C(NNS(=O)(=O)c1ccccc1F)c1cc(-c2ccccc2)n[nH]1	6%	.	-14%	.	-12%	-1%
Cc1ccc(-c2nc3ccccc3o2)cc1NC(=O)c1ccc2c(c1)OCO2	?	-6%	?	.	7.3µM*	-4%
Cc1nnc(C)n1/N=C/c1c(O)ccc2ccccc12	1%	.	-2%	.	4%	-4%[1.84 µM]
Cc1ccc(-n2c(C)cc(/C=N/NC(N)=S)c2C)cc1	0%	-2%	?	-8%	0%	1%
COc1ccccc1N1CCN(C(=O)Cn2c(=O)nc(-c3ccccc3)c3cc(Cl)ccc32)CC1	.	.	-13%	.	.	.
COc1cccc(-n2ccnc2SCC(=O)Nc2ccc(Cl)c(Cl)c2)c1	.	.	-16%	.	.	.
COc1ccccc1OCC(=O)NCC1(N(C)C)CCCCC1	.	.	-2%	.	.	.
CCCSc1nnc(NC(=O)Nc2ccc(C)cc2)s1	2%	.	0%	.	-3%	-2%
O=C(c1cccs1)N1CCN(C(=O)c2cn(-c3ccccc3)nc2-c2ccccc2)CC1	.	.	.	.	0%	.
Cc1ccc(/C=N/N=C/c2ccc(C)s2)s1	1.6µM*	0%	0.67µM*	7.1µM*	3.7µM*	2.2µM*
CCc1cccc2c(C(=O)COC(=O)c3nccnc3N)c[nH]c12	25%	.	15µM*	.	?	?
Cc1ccc(NC(=O)C(=O)NC2CCCCC2)cc1	1.6µM*	-10%	?	5µM*	?	1.1µM*
O=C(c1ccccc1)[C@H](Nc1ccc2ccccc2c1)c1ccccc1	.	-1%[7.66 µM]	.	5%[9.22 µM]	.	.
CCN1CCN(C(=O)c2cnn(-c3ccc(F)cc3F)c2C2CCN(C(=O)OC(C)(C)C)CC2)CC1	.	.	-4%	.	.	.
CC(C)CC(=O)n1nc(-c2ccco2)nc1NCc1ccc(Cl)cc1	.	.	3%	2%	.	.
NC(=O)[C@@H]1CCCN1Cc1ccc2c(c1)OCO2	.	-10%[7.66 µM]	.	-5%[9.22 µM]	.	.
Cc1cc(SCC#N)n2nc(C)c(-c3ccccc3)c2n1	-4%	1%	?	-31%	-8%	-4%
CC#CC(=O)N1CCC(n2nccc2NC(=O)c2ccc3c(c2)OCO3)CC1	-7%	.	3%	.	17%	20%
O=C(O)c1ccc(N/N=C/c2ccc(-c3cc(Cl)ccc3Cl)o2)cc1	?	.	9.5µM*	.	?	?
SMILES	NPC1 promoter act	KinaseGlo FLuc	FLuc counter	SMN2 splice up	ELG1 genotoxic	Rab9 prom act
O=C(O)[C@@H]1[C@@H](C(=O)Nc2ncccn2)[C@@H]2C=C[C@@H]1O2	.	-4%[7.66 µM]	.	-13%[9.22 µM]	.	.
CCCc1cc(=O)[nH]c(SCc2nc(-c3ccc(C)cc3)no2)n1	.	.	-18%	.	.	.
O=C(NC1CCCCCC1)C(=O)NC1CCCC1	?	-2%	?	13µM*	19%	2.2µM*
Cc1cc(F)ccc1NC(=O)C(C(C)C)N1Cc2ccccc2C1=O (stereo not given)	.	.	-3%	.	.	.
C/C(=N\Nc1ccc(Cl)c(C(=O)O)c1)c1cccs1	?	.	?	.	5%	?
N/C(=N\OC(=O)c1ccc2ccccc2c1)c1ccncc1	1.3µM*	-4%	1.9µM*	.	4.6µM*	1.4µM*
CCOC(=O)/C(C#N)=C/c1ccc(-c2ccc(Br)cc2)o1	.	.	6.7µM*	12%	.	.
N#CCC(=O)Nc1ccc(C(=O)OCC(=O)c2ccc3c(c2)OCO3)cc1	?	.	?	.	12%	4µM*
CCOC(=O)c1c(C)[nH]c(C(=O)OCC(=O)c2ccccc2)c1C	0.5µM*	.	0.85µM*	.	0.92µM*	0.45µM*
C=C(N(C)C)[C@]1(C)C[C@H]1[C@H](NC(=O)CNC(=O)OCc1ccccc1)c1ccccc1	.	-4%	.	-23%	.	.
O=C(Nc1ccc(CN2CCOCC2)cc1)c1cc2ccccc2o1	1.6µM*	1%	3.8µM*	5.6µM*	12%	0.63µM*
O=C(/C=C/c1ccc2c(c1)OCO2)c1cccnc1	2%	.	15µM*	.	1%	-1%
CCOC(=O)C(C)Nc1ncnc2onc(C)c12 (stereo not given)	.	.	0%	5%	.	.
Cc1ccc2oc3nc(C)c(C(=O)O)cc3c(=O)c2c1	2.8µM*	4.5µM*	13µM*	5.6µM*	24%	2.2µM*
CC(=O)c1ccc(OCc2cc(C(=O)N3CCN(c4ccccc4)CC3C)no2)cc1 (stereo not given)	1.6µM*	.	8.5µM*	.	?	1.3µM*
COCCNc1ccc2cc(S(=O)(=O)N3CCCCC3)ccc2n1	.	.	4%	.	.	.
COc1ccc(NC(=O)c2sc3nc(C)c(C(=O)Nc4ccc(C)cc4C)c(-c4cccs4)c3c2N)cc1	.	.	-7%	-4%	.	.
